Conditions in all cases: mRNA level, 48 h; actives raise or lower the signal
Read-out in assay [1]: Cytochrome P450 (CYP24A1), CYP24A1 (gene 1591)
Put plainly: LTEA_HepaRG_CYP24A1: Life Technologies and Expression Analysis (LTEA) Assay for Cytochrome P450 (CYP24A1) using HepaRG (AID 2283478). A digest of the protocol:
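qRT-PCR read-out: CYP24A1 transcript levels normalized to three housekeeping genes, bidirectional curve fits against 0.5% DMSO baseline. Human HepaRG cells treated 48 h with chemicals at eight concentrations from 100 uM in half-log steps.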

Read-out in assay [2]: Cytochrome P450 (CYP1A2), CYP1A2 (gene 1544)
Put plainly: LTEA_HepaRG_CYP1A2: Life Technologies and Expression Analysis (LTEA) Assay for Cytochrome P450 (CYP1A2) using HepaRG (AID 2283479). The procedure, abridged:
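HepaRG, 48 h exposure, top 100 uM, half-log 8-pt, 0.5% DMSO vehicle, duplicates. Readout: TaqMan qRT-PCR of CYP1A2 mRNA, housekeeping-normalized (ACTB/GAPDH/POLR2A). Gain/loss fit relative to DMSO baseline.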

Read-out in assay [3]: cysteine-aspartic acid protease (CASP8), CASP8 (gene 841)
Put plainly: LTEA_HepaRG_CASP8: Life Technologies and Expression Analysis (LTEA) Assay for cysteine-aspartic acid protease (CASP8) using HepaRG (AID 2283480). The procedure, abridged: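 HepaRG, 48 h exposure, duplicate wells; 8 conc, half-log from 100 uM, 0.5% DMSO. Serum-free induction medium. CASP8 mRNA by TaqMan qRT-PCR, norm. ACTB/GAPDH/POLR2A; gain/loss fitted vs DMSO.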

Read-out in assay [4]: Cytochrome P450 (CYP2B6), CYP2B6 (gene 1555)
Put plainly: LTEA_HepaRG_CYP2B6: Life Technologies and Expression Analysis (LTEA) Assay for Cytochrome P450 (CYP2B6) using HepaRG (AID 2283481). A digest of the protocol:
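Read-out is CYP2B6 mRNA by TaqMan qRT-PCR, normalized to three housekeeping genes and fitted bidirectionally against 0.5% DMSO baseline. Human HepaRG cells received test chemicals for 48 h, top concentration 100 uM, half-log dilutions.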

Read-out in assay [5]: Cytochrome P450 2C19 (Homo sapiens) (UniProt P33261)
Put plainly: LTEA_HepaRG_CYP2C19: Life Technologies and Expression Analysis (LTEA) Assay for CYP2C19 using HepaRG (AID 2283482). The procedure, abridged: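 HepaRG, 48 h chemical exposure, 8-pt half-log series from 100 uM in 0.5% DMSO, duplicates. Readout: CYP2C19 mRNA by TaqMan qRT-PCR, housekeeping-normalized. Bidirectional fit vs DMSO baseline; phenobarbital 1mM as induction control.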

Read-out in the next assay: CYP2C8 (gene 1558)
Put plainly: LTEA_HepaRG_CYP2C8: Life Technologies and Expression Analysis (LTEA) Assay for CYP2C8 using HepaRG (AID 2283483). A digest of the protocol: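 CYP2C8 mRNA induction or loss, by qRT-PCR normalized to ACTB/GAPDH/POLR2A, is read in HepaRG cells after 48 h treatment. Concentrations run from 100 uM down in half-log dilutions, with 0.5% DMSO as vehicle and baseline.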

Read-out in a further assay: CYP2C9 (gene 1559)
Put plainly: LTEA_HepaRG_CYP2C9: Life Technologies and Expression Analysis (LTEA) Assay for CYP2C9 using HepaRG (AID 2283484). The procedure, abridged: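 Cells plated 48 h, switched to serum-free induction medium, then treated in duplicate for 48 h at eight concentrations (max 100 uM, 0.5% DMSO). RNA then analysed by qRT-PCR for CYP2C9; curves fitted in both directions relative to DMSO.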

Read-out in another assay: CYP2E1 (gene 1571)
Put plainly: LTEA_HepaRG_CYP2E1: Life Technologies and Expression Analysis (LTEA) Assay for CYP2E1 using HepaRG (AID 2283485). The procedure, abridged: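 Human liver line HepaRG, plated 48 h, then serum-free induction medium + chemical x 48 h; 8-pt CRC from 100 uM, half-log, 0.5% DMSO, n=2. Readout: CYP2E1 mRNA qRT-PCR vs ACTB/GAPDH/POLR2A; bidirectional fit vs DMSO.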

Read-out in the next assay: CYP4A11 (gene 1579)
Put plainly: LTEA_HepaRG_CYP4A11: Life Technologies and Expression Analysis (LTEA) Assay for CYP4A11 using HepaRG (AID 2283486). A digest of the protocol:
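CYP4A11 transcript levels were quantified by TaqMan qRT-PCR after HepaRG human liver cells were treated for 48 hours with test chemicals (top 100 uM, half-log dilutions, 0.5% DMSO). Gain or loss of signal was fitted relative to DMSO.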

Read-out in assay [6]: Cytochrome P450 3A4 (Homo sapiens) (UniProt P08684)
Put plainly: LTEA_HepaRG_CYP3A4: Life Technologies and Expression Analysis (LTEA) Assay for CYP3A4 using HepaRG (AID 2283487). A digest of the protocol:
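HepaRG, 48 h exposure, 8-pt CRC from 100 uM (half-log), 0.5% DMSO, duplicates; serum-free induction medium. Readout: CYP3A4 mRNA, qRT-PCR, ACTB/GAPDH/POLR2A normalization. Bidirectional fit vs DMSO.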

Read-out in assay [7]: DNA damage-inducible transcript 3 (DDIT3), DDIT3 (gene 1649)
Put plainly: LTEA_HepaRG_DDIT3: Life Technologies and Expression Analysis (LTEA) Assay for DNA damage-inducible transcript 3 (DDIT3) using HepaRG (AID 2283488). A digest of the protocol:
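HepaRG plated 48 h, switched to serum-free induction medium, dosed 48 h (100 uM top, half-log, 8 pts, 0.5% DMSO, n=2); RNA isolated; DDIT3 by qRT-PCR; bidirectional curve fit vs DMSO.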

Read-out in assay [8]: Early growth response protein 1 (EGR1) transcription factor, EGR1 (gene 1958)
Put plainly: LTEA_HepaRG_EGR1: Life Technologies and Expression Analysis (LTEA) Assay for Early growth response protein 1 (EGR1) transcription factor using HepaRG (AID 2283490). A digest of the protocol:
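Read-out is EGR1 mRNA level by qRT-PCR, normalized to three housekeeping genes and analysed for gain or loss of signal against 0.5% DMSO. Source cells: human HepaRG, treated 48 h at up to 100 uM in half-log dilutions.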

Read-out in assay [9]: Ezrin (EZR), EZR (gene 7430)
Put plainly: LTEA_HepaRG_EZR: Life Technologies and Expression Analysis (LTEA) Assay for Ezrin (EZR) using HepaRG (AID 2283491). A digest of the protocol:
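Read-out is EZR transcript level by qRT-PCR, normalized to three housekeeping genes and fitted bidirectionally against the DMSO control. Human HepaRG cells received test chemicals for 48 h at eight half-log concentrations up to 100 uM in 0.5% DMSO.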

Read-out in assay [10]: Cytochrome P450 3A7 (Homo sapiens) (UniProt P24462)
Put plainly: LTEA_HepaRG_CYP3A7: Life Technologies and Expression Analysis (LTEA) Assay for CYP3A7 using HepaRG (AID 2283492). The procedure, abridged:
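CYP3A7 transcript levels were read by TaqMan qRT-PCR on Fluidigm arrays after 48 h chemical exposure of human HepaRG cells, with housekeeping-gene normalisation. Eight half-log concentrations up to 100 uM in 0.5% DMSO were tested in duplicate.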

Read-out in another assay: CYP3A5 (gene 1577)
Put plainly: LTEA_HepaRG_CYP3A5: Life Technologies and Expression Analysis (LTEA) Assay for CYP3A5 using HepaRG (AID 2283493). A digest of the protocol:
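HepaRG plated 48 h, switched to serum-free induction medium, chemicals added 48 h (max 100 uM, half-log, 0.5% DMSO). RNA isolated; CYP3A5 by TaqMan qRT-PCR. Gain/loss vs DMSO.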

Read-out in assay [11]: Fatty Acid-Binding Protein 1 (FABP1), FABP1 (gene 2168)
Put plainly: LTEA_HepaRG_FABP1: Life Technologies and Expression Analysis (LTEA) Assay for Fatty Acid-Binding Protein 1 (FABP1) using HepaRG (AID 2283494). The procedure, abridged:
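HepaRG, 48 h post-plating switched to serum-free induction medium, then dosed 48 h (duplicate, 8 pts, ≤100 uM, 0.5% DMSO). RNA → Fluidigm TaqMan qRT-PCR, FABP1 normed to ACTB/GAPDH/POLR2A. Bidirectional curve fit vs DMSO.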

Read-out in assay [12]: Glutathione S-Transferase (GSTA2), GSTA2 (gene 2939)
Put plainly: LTEA_HepaRG_GSTA2: Life Technologies and Expression Analysis (LTEA) Assay for Glutathione S-Transferase (GSTA2) using HepaRG (AID 2283497). A digest of the protocol: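 HepaRG, 48 h dosing, 8-pt half-log CRC from 100 uM, 0.5% DMSO vehicle, n=2; RNA → Fluidigm TaqMan qRT-PCR; GSTA2 vs ACTB/GAPDH/POLR2A; gain/loss fit vs DMSO.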

Read-out in assay [13]: Cytochrome P450 7A1 (Homo sapiens) (UniProt P22680)
Put plainly: LTEA_HepaRG_CYP7A1: Life Technologies and Expression Analysis (LTEA) Assay for Cytochrome P450 7A1 (CYP7A1) using HepaRG (AID 2283496). The procedure, abridged:
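HepaRG cells plated 48 h, then switched to serum-free induction medium and exposed in duplicate for 48 h to 8-point half-log series from 100 uM in 0.5% DMSO. CYP7A1 mRNA by qRT-PCR (TaqMan), normalized to ACTB/GAPDH/POLR2A; bidirectional fit versus DMSO.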

In PubChem BioAssay (EPA / NIEHS) one finds outcome and AC50 data, which are given here for four compounds.

The source made the active and inactive calls. The calls were made as follows: active = hit-call score of the fitted dose curve at least 0.9, where 1 is the maximum; inactive = score below 0.9.

A word on the AC50: it is the concentration giving half of the maximal activity seen.

Chain of Cytochrome P450 3A4 (Homo sapiens) (P08684 whole entry, looked up): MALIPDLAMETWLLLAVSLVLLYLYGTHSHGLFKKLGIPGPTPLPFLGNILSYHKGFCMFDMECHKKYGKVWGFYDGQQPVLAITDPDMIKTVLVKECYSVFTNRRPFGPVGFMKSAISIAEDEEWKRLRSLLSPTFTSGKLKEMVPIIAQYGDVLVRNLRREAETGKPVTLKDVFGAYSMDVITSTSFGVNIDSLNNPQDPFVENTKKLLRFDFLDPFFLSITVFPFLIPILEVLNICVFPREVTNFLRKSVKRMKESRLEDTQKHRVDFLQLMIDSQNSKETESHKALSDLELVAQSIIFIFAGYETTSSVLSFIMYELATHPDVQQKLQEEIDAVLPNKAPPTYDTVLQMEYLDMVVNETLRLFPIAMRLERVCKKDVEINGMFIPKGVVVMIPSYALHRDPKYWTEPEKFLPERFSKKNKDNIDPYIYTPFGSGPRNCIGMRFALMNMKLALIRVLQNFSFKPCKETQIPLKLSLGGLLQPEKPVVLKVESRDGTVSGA
Chain of Cytochrome P450 2C19 (Homo sapiens) (P33261 whole entry, looked up): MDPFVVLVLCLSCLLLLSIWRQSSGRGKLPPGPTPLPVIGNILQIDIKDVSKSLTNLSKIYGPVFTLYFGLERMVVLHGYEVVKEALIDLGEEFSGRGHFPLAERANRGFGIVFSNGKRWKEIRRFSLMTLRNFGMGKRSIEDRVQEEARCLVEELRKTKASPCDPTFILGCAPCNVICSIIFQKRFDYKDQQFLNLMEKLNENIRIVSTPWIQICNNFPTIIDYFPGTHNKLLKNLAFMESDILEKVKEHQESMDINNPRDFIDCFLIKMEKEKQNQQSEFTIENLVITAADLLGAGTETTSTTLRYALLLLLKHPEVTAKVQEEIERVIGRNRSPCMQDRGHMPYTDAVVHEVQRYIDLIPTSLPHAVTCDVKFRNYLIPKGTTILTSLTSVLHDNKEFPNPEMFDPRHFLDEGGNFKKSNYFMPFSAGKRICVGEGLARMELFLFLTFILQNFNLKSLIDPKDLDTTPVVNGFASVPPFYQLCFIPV
Chain of Cytochrome P450 3A7 (Homo sapiens) (P24462 whole entry, looked up): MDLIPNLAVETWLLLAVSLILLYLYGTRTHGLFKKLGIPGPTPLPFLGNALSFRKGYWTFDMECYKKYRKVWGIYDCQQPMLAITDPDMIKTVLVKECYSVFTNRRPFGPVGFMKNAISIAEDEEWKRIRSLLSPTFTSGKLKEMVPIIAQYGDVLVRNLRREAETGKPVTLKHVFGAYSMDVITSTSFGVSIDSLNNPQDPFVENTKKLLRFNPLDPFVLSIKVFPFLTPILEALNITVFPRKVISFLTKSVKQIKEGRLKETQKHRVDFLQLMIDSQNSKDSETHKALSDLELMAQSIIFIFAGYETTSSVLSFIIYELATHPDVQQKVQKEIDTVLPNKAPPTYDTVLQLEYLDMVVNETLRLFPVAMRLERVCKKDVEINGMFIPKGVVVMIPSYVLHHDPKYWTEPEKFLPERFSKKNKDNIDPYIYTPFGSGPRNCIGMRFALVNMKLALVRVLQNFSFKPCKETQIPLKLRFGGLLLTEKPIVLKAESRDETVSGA

On to `O=[Si]=O`, for which the outcome (in assay [1]; in assay [3]; in assay [5]; with CYP2C8 (gene 1558); in the assay with CYP2C9 (gene 1559); in the assay with CYP2E1 (gene 1571)) was inactive. Besides, the compound was called inactive (with CYP4A11 (gene 1579); in assay [6]; in assay [7]; in [8]; in [9]; in assay [10]). The compound was classed as inactive (with CYP3A5 (gene 1577); in [11]; in [12]). Moreover, the concentration at half-maximal activity (AC50) in assay [2] is 50 µM (active); in assay [4], 0.099 µM (active).
Consider `Nc1nc(=S)c2[nH]cnc2[nH]1`, for which the compound was called inactive (in [1]; in [3]; in the assay with CYP3A5 (gene 1577)). For the same compound, the half-maximal activity concentration (AC50) in assay [2] was 3.04 µM (active); in [4], 5.84 µM (active); in assay [5], 9.48 µM (active); in the assay with CYP2C8 (gene 1558) it was 32.2 µM (active); in the assay with CYP2C9 (gene 1559) it was 7.91 µM (active); with CYP2E1 (gene 1571), 5.72 µM (active). For the same compound, the AC50 with CYP4A11 (gene 1579) is 6.3 µM (active); in [6], 27.6 µM (active); in assay [7], 8.69 µM (active); in [8] it was 7.2 µM (active); in assay [9], 0.586 µM (active); in assay [11], 9.73 µM (active). The results for the half-maximal activity concentration (AC50) in assay [13] and in [12] were 10.2 µM (active) and 7.68 µM (active), respectively.
As for `CCCC[C@H]1CN(CC2CCOCC2)C(=O)OC12CCN(C1(C)CCN(C(=O)c3c(C)ncnc3C)CC1)CC2`, the call (in assay [1]; in assay [2]; in [3]; in [4]; in assay [5]; with CYP2C8 (gene 1558)) was inactive. Moreover, the compound was called inactive (with CYP2C9 (gene 1559); in the assay with CYP2E1 (gene 1571); with CYP4A11 (gene 1579); in assay [6]; in assay [7]; in assay [8]). In addition, the outcome (in [9]; in [10]; with CYP3A5 (gene 1577); in assay [11]; in assay [13]; in assay [12]) was inactive.
For the compound `OCC(CO)n1cnc(-c2ccc(F)cc2)c1-c1ccnc(Oc2ccccc2)n1`, the result (in assay [1]; in assay [2]; in assay [3]; with CYP2C8 (gene 1558); with CYP2C9 (gene 1559); in assay [7]) was inactive. Also, the outcome (in assay [9]; in the assay with CYP3A5 (gene 1577); in [13]; in assay [12]) was inactive. Moreover, the half-maximal activity concentration (AC50) was 22.6 µM (active) in assay [4]; 12.4 µM (active) in assay [5]; 15.5 µM (active) in the assay with CYP2E1 (gene 1571); 16.9 µM (active) with CYP4A11 (gene 1579); 3.72 µM (active) in assay [6]; 20.7 µM (active) in assay [8]. Besides, the half-maximal activity concentration (AC50) is 7.88 µM (active) in assay [10] and 11.2 µM (active) in assay [11].
